Data from PubChem BioAssay AID624330 (Southern Research Specialized Biocontainment Screening …, 2012).
The whole screen tested about 340,000 compounds, of which about 2,100 (0.62%) were called active.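 How the source made its calls: active means first-screen hits whose inhibition reached a set limit at any dose in the follow-up dose series; inconclusive means inhibition above the set first-screen limit but never retested; inactive means the rest.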 Not all results are given here. Measured potencies and affinities stand elsewhere.

target: Rac GTPase-activating protein 1 (Homo sapiens) (UniProt Q9H0H5); assay: blockers of MgcRacGAP-driven Rac1 GTP hydrolysis – biochemical, ADP Hunter fluorescence, primary and confirmatory, confirmation (AID 624330); settings: MgcRacGAP-stimulated Rac1 GTP hydrolysis, at 30 µM, hits give high values, GST-tagged Rac1 F28L mutant substrate;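 further: fluorescence reports GDP produced by GAP-driven GTP hydrolysis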
Sequence (Q9H0H5 whole entry, looked up): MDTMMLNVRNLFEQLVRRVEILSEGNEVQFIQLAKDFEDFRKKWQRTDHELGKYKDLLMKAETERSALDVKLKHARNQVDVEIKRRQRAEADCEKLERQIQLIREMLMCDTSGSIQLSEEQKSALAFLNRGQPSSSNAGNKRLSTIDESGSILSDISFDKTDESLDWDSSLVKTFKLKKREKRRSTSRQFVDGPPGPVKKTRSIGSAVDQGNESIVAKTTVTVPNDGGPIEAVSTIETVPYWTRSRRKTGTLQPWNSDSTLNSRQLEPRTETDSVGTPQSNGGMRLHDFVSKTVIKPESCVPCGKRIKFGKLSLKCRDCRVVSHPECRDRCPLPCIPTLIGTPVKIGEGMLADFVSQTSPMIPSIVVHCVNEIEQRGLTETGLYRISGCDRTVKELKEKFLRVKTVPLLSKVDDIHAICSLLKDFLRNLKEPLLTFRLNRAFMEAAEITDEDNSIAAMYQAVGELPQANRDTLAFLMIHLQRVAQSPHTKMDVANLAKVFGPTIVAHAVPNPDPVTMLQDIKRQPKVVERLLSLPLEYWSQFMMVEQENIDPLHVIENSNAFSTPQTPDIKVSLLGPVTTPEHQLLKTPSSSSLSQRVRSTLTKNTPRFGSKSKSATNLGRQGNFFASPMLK

inhibition, inactive:
Cn1c(/N=C/c2c[nH]c3ccccc23)nc2ccccc21 8.49%, Cc1ccc(/C=N/Nc2nc3ccccc3[nH]2)s1 -6%, Cc1cc(N/N=C/c2c[nH]c3ccccc23)c2ccccc2n1 -1.16%, COc1ccc(/C=N/Nc2nc3ccccc3[nH]2)c(OC)c1OC 12.8%, Cc1ccccc1/C=N/Nc1nc2ccccc2[nH]1 18.4%, Fc1c(F)c(F)c(N/N=C/c2c[nH]c3ccccc23)c(F)c1F 3.69%, Cc1cc(=O)[nH]c(N/N=C/c2c[nH]c3ccccc23)n1 22.9%, CC(C)n1c(/N=C/c2c[nH]c3ccccc23)nc2ccccc21 1.11%, Cc1ccc(-c2nc(C3CCN(S(C)(=O)=O)CC3)no2)cc1 10.6%, O=C1NC(Cc2ccccc2)c2nc3ccc(Cl)cc3c(=O)n2-c2ncccc21 (configuration not stated) 7.29%, CC(NS(C)(=O)=O)C(c1cccs1)N1CCN(C)CC1 (configuration not stated) 10.3%, CCOC(=O)N1CCN(CC(O)COc2ccc(C(C)C)c(C)c2)CC1 (configuration not stated) 5.78%, COCC1CCCCN1C(=O)c1ccc(OC2CCN(CCc3ccccc3)CC2)cc1 (configuration not stated) 10.2%, COC(=O)c1cc(S(=O)(=O)N2CCC(c3cc(OC)ccc3OC)C2)c[nH]1 (configuration not stated) 8.61%, Cc1ccc(-c2sc(C)nc2CC(=O)O)cc1 13.9%, O=C(Nc1cccc(-n2cnnn2)c1)c1cc(Cl)nc(Cl)c1 9.64%, COc1ccccc1/C=C/C(=O)OCc1nc2ccccc2c(=O)[nH]1 7.19%, CC(C)(Oc1ccc(Cl)cc1)C(=O)NC1CC1 7.55%, CCC(C)c1ccc(OCC(=O)Nc2ccc3c(c2)C(=O)NC3=O)cc1 (configuration not stated) 5.62%, c1ccc(-c2ccccc2OCCCCN2CCCCC2)cc1 29.3%, C=CCNC(=S)N/N=C(\C)c1ccc(-n2ccnc2)cc1 -11.5%, COc1ccc(NC(=O)CN(C)C2CCCCC2)cc1Cl 12.2%, CC1CCCCN1CC(=O)Nc1ccc2c(c1)OC(F)(F)O2 (configuration not stated) -6.38%, CN(CC(=O)Nc1ccc(S(N)(=O)=O)cc1)C1CCCCC1 1.98%, O=C(CN1CCOCC1)Nc1ccc2c(c1)OC(F)(F)O2 1.95%, CN(CC(=O)Nc1ccc(Cl)cc1)C1CCCCC1 9.37%, CN(CC(=O)Nc1ccc(Cl)c(Cl)c1)C1CCCCC1 23.1%, c1ccc(Cc2nc3ccccc3o2)cc1 8.84%, CCN(c1ccccc1)S(=O)(=O)c1ccc(C(=O)Nc2cccc(NC(C)=O)c2)cc1 5.09%, COc1ccc(/C=C2\SC(=S)N(CCC(=O)Nc3ccc(C(=O)O)cc3)C2=O)cc1OC 0.85%, COCC(=O)Nc1ccc(F)cc1 -1.69%, CC(=O)Nc1ccc(N=Nc2ccccc2)cc1 0.87%, CC(=O)Nc1ccc(N=NN2CCOCC2)cc1 4.54%, O=C(CC(=O)Nc1ccc(F)cc1)Nc1ccc(F)cc1 5.61%, O=C(Cc1ccccc1)Nc1ccc(C(=O)Nc2ccc(O)cc2)cc1 24.4%, NC(=Nc1ccccc1)Nc1ccccc1 7.17%, CC(=Nc1ccccc1)Nc1ccccc1 5.11%, O=C(COC(=O)c1ccc(O)cc1)Nc1ccccc1 10.2%, CCC(Oc1ccccc1)C(=O)Nc1ccccc1N1CCCC1 (configuration not stated) 7.77%, CNC(=O)c1oc(-c2ccccc2)nc1C 10.8%, O=C(COC(=O)C1CC(=O)N(c2ccc3c(c2)OCCO3)C1)Nc1ccc2c(c1)CCC2 (configuration not stated) 8.9%, O=C1CC(NS(=O)(=O)c2cccnc2)CN1c1cccc(F)c1 (configuration not stated) 6.2%, COC(=O)C(C(=O)N1CCN(C)CC1)C1CCCCCC1 (configuration not stated) -1.36%, Cc1ccc(NC(=O)c2cc(S(=O)(=O)N3CCOCC3)ccc2Cl)cc1S(=O)(=O)N1CCOCC1 9.95%, Cc1ccc(Nc2nc3ccccc3n3cnnc23)c(Cl)c1 5.8%, CCN(CC)C(=O)Cn1cc(C(=O)C(=O)NCCc2c[nH]c3ccccc23)c2ccccc21 7.03%, CCN(CC)CCN(C(=O)c1cc2ccccc2cc1OC)c1nc2ccc(F)cc2s1 6.61%, COc1ccc(CN2CCCCCC2)cc1 18.2%, COc1cc(OC)c(OC)cc1CN1CCN(Cc2ccc(C(F)(F)F)cc2)CC1 24.6%, FC(F)(F)c1ccc(CN2CCCCCC2)cc1 16.1%, COc1cc(CN2CCN(C(O)(c3ccccc3)c3ccccc3)CC2)cc(OC)c1OC 27.9%, O=C(O)CC1(CC(=O)NCc2cc(F)cc3c2OCOC3)CCCCC1 5.25%, CN(CCc1cn[nH]c1)C(=O)CC1C(=O)NCCN1Cc1ccccc1C(F)(F)F (configuration not stated) -8.64%, Cc1ccc(C(=O)NC(=O)CSc2ncccc2C(=O)O)cc1 1.2%, Cc1ccc(S(=O)(=O)NN2C(=O)c3ccccc3NC2(C)C)cc1 6.9%, CC[C@H](C)[C@H](NC(N)=O)C(=O)Nc1ccc2c(c1)OCO2 3.75%, N#Cc1ccccc1S(=O)(=O)N1CCC(C(=O)Nc2cccc(C(=O)NC3CC3)c2)CC1 -0.25%, Cc1cc(C(=O)O)ccc1N=Cc1c(O)ccc2ccccc12 3.39%, CCOC(=O)c1c(/N=C/c2ccc(OC)cc2O)sc2c1CCN(C)C2 17%, CCOC(=O)c1c(/N=C/c2ccc(C)cc2O)sc2c1CCC2 5.81%, CCOC(=O)c1cc(CC)sc1/N=C/c1c(O)ccc2ccccc12 8.65%, N#Cc1ccc(OCC(=O)N2CCN(C(=O)c3ccco3)CC2)cc1 3.79%, Cc1cc(COc2ccccc2OCc2cc(C)no2)on1 9.58%, CCOC(=O)c1c(N)sc(N)c1C(=O)OCC 7.17%, CCOC(=O)c1c(NC(C)=O)sc2c(OC)c(Br)ccc12 -9.05%, CCOC(=O)c1c(NC(C)=O)sc2c(O)c(Br)ccc12 4.12%, CCOC(=O)c1c(N)sc2c(OCC)c(Br)ccc12 5.92%
